Consider 67 compounds from PubChem BioAssay AID651687 (Broad Institute, 2012).

A word on the inhibition: it is the change of the read-out against control, counted positive when it falls.

Among all 350,000 compounds or so, about 600 (0.17%) were called active.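 The calls were made as follows: active = every replicate shows inhibition of at least 40%; inconclusive = mean inhibition at least 40% but some replicate below; inactive = the rest.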 Many of the other results were omitted from the sample, so actives are more common in it than they were.

A short description of this assay: inhibitors of PGC1a acetylation signal, primary screen, cell-based, U2OS, AlphaScreen, inhibitor mode (AID 651687).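 Also: 0% = neutral control wells and 100% = positive control wells.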 To be noted: AlphaScreen anti-acetyl-lysine, at 15.6 µM, stronger effect = higher value, with virally co-expressed GCN5 acetyltransferase. For orientation: Alpha assays give light when donor and acceptor beads are brought close together.
Turning to `COc1ccc(NC(=O)Nc2cccc3c2O[C@@H](CN(C)S(=O)(=O)c2ccc(C)cc2)[C@H](C)CN([C@@H](C)CO)C3=O)cc1`, the inhibition was 3.27% (inactive).
In the case of `C[C@@H]1CCCCO[C@@H](CN(C)C(=O)Cc2ccccc2)[C@H](C)CN([C@@H](C)CO)C(=O)c2cc(NC(=O)Nc3ccc4c(c3)OCO4)ccc2O1` it was -5.63% (inactive).
As to `C[C@H]1CN([C@@H](C)CO)C(=O)c2cc(-c3ccc(C#N)cc3)cnc2O[C@@H]1CN(C)Cc1ccncc1`, the inhibition was -4.55% (inactive).
As for `COc1ccc(NS(=O)(=O)c2ccc(F)cc2F)cn1`, the figure is 0.335% (inactive).
In the case of `CO[C@@H]1CN(C)C(=O)c2ccc(NC(=O)c3ccccn3)cc2OC[C@@H](C)N(C(=O)C2CCCCC2)C[C@H]1C` it was -2.25% (inactive); in that of `O=C(CC1CC1)N1CC[C@@H]2[C@@H](CO)Nc3ccc(-c4ccccc4)cc3[C@@H]21`, -14.4% (inactive); in that of `Cc1ccnc(NC(=O)c2ccc(Cl)c([N+](=O)[O-])c2)c1`, 3% (inactive).
As to `CN1c2ccc(-c3cccc(F)c3)cc2[C@H]2[C@H](CCN2C(=O)c2cccc(F)c2)[C@H]1CO`, the inhibition was -7.12% (inactive).
In the case of `Cc1noc(C)c1C(=O)N(C)C[C@H]1OCc2ccccc2-c2c(n(C)c3ccccc23)C(=O)N([C@@H](C)CO)C[C@H]1C` it was -20.6% (inactive); in that of `C[C@@H]1CN([C@@H](C)CO)C(=O)c2cc(NS(C)(=O)=O)ccc2O[C@H]1CN(C)C(=O)Nc1ccc(F)cc1`, 0.678% (inactive).
For the compound `C[C@H](O)C#Cc1ccc([C@H]2[C@H](CO)N3CCCCN(C(=O)c4ccc(F)cc4)C[C@@H]23)cc1`, the inhibition is -4.78% (inactive).
In the case of `CO[C@@H]1CN(C)C(=O)c2ccc(NC(=O)NC(C)C)cc2OC[C@H](C)N(Cc2ccc(-c3ccccn3)cc2)C[C@H]1C` it was -3.93% (inactive).
As for `Cc1ccc(C)n1NC(=O)c1ccc([N+](=O)[O-])cc1`, the figure is 2.46% (inactive).
Consider `Cc1ccc(C(=O)C[n+]2cc(-c3ccccc3)n3c2CCCCC3)cc1`, for which the inhibition is 20.9% (inactive).
`C[C@@H]1CCCCO[C@H](CN(C)C(=O)c2ccccc2)[C@@H](C)CN([C@H](C)CO)C(=O)c2cc(NC(=O)c3ccccc3)ccc2O1`: the inhibition was 5.89% (inactive).
As for `C[C@@H]1CN([C@@H](C)CO)C(=O)c2cc(/C=C/c3ccccc3)cnc2O[C@H]1CN(C)C(=O)Nc1ccc(C(F)(F)F)cc1`, the figure is -1.88% (inactive).
As for `CC(C)NC(=O)Nc1ccc2c(c1)C(=O)N([C@@H](C)CO)C[C@@H](C)[C@@H](CN(C)S(=O)(=O)c1ccc(F)cc1)OCCCC[C@H](C)O2`, the figure is -0.972% (inactive).
In the case of `COCC(=O)Nc1ccc2c(c1)OC[C@@H](C)N(Cc1cocn1)C[C@@H](C)[C@@H](OC)CN(C)C2=O` it was 11.7% (inactive); in that of `COCC(=O)Nc1ccc2c(c1)[C@H]1C[C@H](CC(=O)NCc3cccnc3)O[C@H](CO)[C@H]1O2`, 5.71% (inactive); in that of `CN1/C(=C\C=C2\N=C(c3ccc(F)cc3)OC2=O)C(C)(C)c2ccccc21`, -0.203% (inactive).
`C[C@@H]1CN([C@H](C)CO)C(=O)c2cc(NC(=O)Nc3ccc(F)cc3)ccc2O[C@@H](C)CCCCO[C@@H]1CN(C)S(=O)(=O)c1cn(C)cn1`: the inhibition is -2.5% (inactive).
In the case of `CC[C@H]1CN2CCc3cc(OC)c(OC)cc3[C@@H]2C[C@@H]1C[C@H]1NCCc2cc(OC)c(OC)cc21` it was 83.7% (active); in that of `O=C(C1CCCC1)N1CC(=O)N2[C@H](CO)[C@H](c3ccc(Br)cc3)[C@@H]2C1`, -9% (inactive).
As for `O=C(C[C@H]1C=C[C@@H](NC(=O)c2cnccn2)[C@H](CO)O1)NCc1ccccc1F`, the figure is -3.99% (inactive).
In the case of `Cc1noc(C)c1NC(=O)Nc1ccc2c(c1)CC(=O)N([C@@H](C)CO)C[C@@H](C)[C@H](CN(C)C(=O)NC1CCCCC1)O2` it was 0.249% (inactive); in that of `Cc1cc(C(=O)Nc2cccc3c2O[C@@H](CN(C)S(=O)(=O)c2ccc(F)cc2)[C@@H](C)CN([C@H](C)CO)C3=O)n(C)n1`, 4.7% (inactive); in that of `C[C@@H]1CCCCO[C@@H](CN(C)C(=O)C2CCCCC2)[C@H](C)CN([C@H](C)CO)C(=O)c2cc(NC(=O)c3ccccc3)ccc2O1`, -4.75% (inactive).
For the compound `CC(C)CC#Cc1ccc2c(c1)O[C@H](CN(C)C(=O)C1CC1)[C@@H](C)CN([C@@H](C)CO)S2(=O)=O`, the inhibition is 3.73% (inactive).
On to `CN1CCN(C(=O)C[C@H]2CC[C@H]3[C@@H](COC[C@H](O)CN3CC3CCOCC3)O2)CC1`, for which the inhibition is 0.0455% (inactive).
As for `CCNC(=O)Nc1ccc2c(c1)C(=O)N(C)[C@@H]1CC[C@@H](CC(=O)NC3CCCCC3)O[C@H]1CO2`, the figure is 1.93% (inactive); as for `Cc1ccc(C(=O)N2CCN(S(=O)(=O)N3CCOCC3)CC2)cc1`, -14.3% (inactive); as for `COc1ccc2c3c([nH]c2c1)[C@H](CO)N(Cc1ccccc1OC)CC31CCN(S(=O)(=O)c2ccccc2)CC1`, 8.15% (inactive).
Consider `Cc1ccc(S(=O)(=O)N(C)C[C@H]2OCCCC[C@@H](C)Oc3ccc(NC(=O)Nc4ccc(F)cc4)cc3C(=O)N([C@@H](C)CO)C[C@H]2C)cc1`, for which the inhibition is -6.65% (inactive).
As for `N=C1C(c2nc3ccccc3s2)=C(O)CN1NC(=O)c1ccc([N+](=O)[O-])cc1`, the figure is 100% (active); as for `C[C@@H]1CCCCO[C@@H](CN(C)C(=O)c2ccccc2)[C@H](C)CN([C@@H](C)CO)C(=O)c2cc(NS(C)(=O)=O)ccc2O1`, -1.5% (inactive); as for `Cc1noc(C)c1NC(=O)N(C)C[C@@H]1Oc2ccc(NC(=O)Nc3ccc4c(c3)OCO4)cc2CC(=O)N([C@H](C)CO)C[C@H]1C`, -8.32% (inactive).
As for `O=C(C[C@@H]1CC[C@H](NC(=O)Nc2ccc3c(c2)OCO3)[C@H](CO)O1)NCc1ccccc1`, the figure is 2.06% (inactive); as for `CCCNC(=O)C[C@H]1CC[C@H]2[C@@H](COC[C@H](O)CN2C(=O)CC)O1`, 3.49% (inactive); as for `CCCNC(=O)C[C@H]1CC[C@@H]2[C@H](COC[C@H](O)CN2S(=O)(=O)c2ccccc2F)O1`, -0.728% (inactive).
As for `COc1cc(NC(=O)c2[nH]cnc2C(N)=O)cc(C(=O)Nc2cccc(C(F)(F)F)c2)c1`, the figure is 62.8% (active); as for `O=C(C[C@H]1C=C[C@H](NC(=O)c2cnccn2)[C@@H](CO)O1)NCc1ccccc1F`, -5.81% (inactive); as for `Cc1ccc(S(=O)(=O)N2C[C@H](O)COC[C@@H]3O[C@@H](CC(=O)NCC4CCCCC4)CC[C@H]32)cc1`, -0.708% (inactive).
As for `Cc1noc(C)c1NC(=O)Nc1ccc2c(c1)C(=O)N([C@@H](C)CO)C[C@H](C)[C@@H](CN(C)C(=O)Nc1ccccc1)O2`, the inhibition is -6.84% (inactive).
As for `Cc1ccc(S(=O)(=O)Nc2ccc3c(c2)C(=O)N([C@H](C)CO)C[C@@H](C)[C@H](CN(C)Cc2ccccc2)O3)cc1`, the figure is -12.1% (inactive); as for `C/C(Cc1ccccc1)=N\NC(=O)CNC(=O)c1ccccc1Cl`, 5.72% (inactive); as for `CC1(C(=O)O)CCCN(C(=O)/C=C/c2ccccc2)C1` (configuration not stated), 7.82% (inactive).
As for `S=C1NC(c2ccccc2)=NCN1c1ccc(Br)cc1`, the figure is 80.9% (active); as for `C[C@H](CO)N1C[C@H](C)[C@@H](CN(C)S(=O)(=O)c2cccs2)OCc2ccccc2-c2ccccc2C1=O`, -0.156% (inactive).
As for `C[C@@H]1CN([C@@H](C)CO)S(=O)(=O)c2ccc(-c3cccc(F)c3)cc2O[C@@H]1CN(C)S(=O)(=O)c1ccccc1`, the figure is 5.85% (inactive); as for `O=C(C[C@H]1C[C@@H]2c3cc(NC(=O)c4ccc5c(c4)OCO5)ccc3O[C@@H]2[C@@H](CO)O1)NCc1cccnc1`, -3.47% (inactive); as for `COc1ccc(N2CCC(N3CCN(C)C(CCO)C3)CC2)cc1` (configuration not stated), 0.824% (inactive).
As for `O=C(C[C@@H]1CC[C@@H](NC(=O)c2cccnc2)[C@H](CO)O1)NCCN1CCCCC1`, the inhibition is 6.21% (inactive).
In the case of `CCOC(=O)c1ccc2[nH]c(C)c(CN3CCN(C)CC3)c(=O)c2c1` it was 59.3% (active); in that of `COc1ccccc1C#Cc1cnc2c(c1)C(=O)N([C@@H](C)CO)C[C@@H](C)[C@H](CN(C)C(=O)CN(C)C)O2`, -1.48% (inactive); in that of `COCCCn1c(CCC(=O)O)ccc1-c1ccc(F)cc1`, -1.42% (inactive).
In the case of `CN(C)C(=O)c1ccc(-c2ccc(C3[C@@H]4CN(C(=O)Nc5ccccc5)C[C@H]3N4)cc2)cc1` (some centres not stated) it was -6.33% (inactive).
As for `C[C@@H]1CN([C@@H](C)CO)C(=O)c2cccc(NC(=O)c3ccc(-c4nccs4)cc3)c2O[C@H]1CN(C)C(=O)Nc1ccccc1`, the figure is -1.84% (inactive); as for `C[C@H]1CN([C@@H](C)CO)C(=O)c2cc(C#CC3CCCCC3)cnc2O[C@@H]1CN(C)C(=O)Cc1ccccn1`, -16.1% (inactive).
Take `COc1ccccc1S(=O)(=O)N[C@@H]1C=C[C@H](CC(=O)N2CCN(C)CC2)O[C@@H]1CO`: the inhibition was 6.82% (inactive).
In the case of `Cc1noc(C)c1S(=O)(=O)Nc1ccc2c(c1)CC(=O)N([C@H](C)CO)C[C@@H](C)[C@@H](CN(C)C)O2` it was 4.76% (inactive); in that of `Cc1[nH]c(=O)c(C(=O)/C=C/c2ccccc2)c2c1CCCC2`, 53.2% (active).
As for `O=C(O)c1ccc2c(=O)n3c(nc2c1)/C(=C/c1ccc(Cl)c([N+](=O)[O-])c1)CC3`, the figure is 12.5% (inactive).
In the case of `CO[C@H](C(=O)N(C)C[C@@H]1OCc2ccccc2-c2c(n(C)c3ccccc23)C(=O)N([C@@H](C)CO)C[C@H]1C)c1ccccc1`, the inhibition was -1.42% (inactive).
`CCN1[C@@H]2Cn3c(ccc(-c4cccnc4)c3=O)[C@H]1[C@@H](C(=O)NC1CCCCC1)[C@@H]2CO`: the inhibition was 1.27% (inactive).
As for `O=C(Nc1ccc2ccccc2c1[N+](=O)[O-])c1ccccc1`, the figure is 14% (inactive).
Regarding `CN1/C(=C\C(=O)c2oc3ccccc3c2N)C(C)(C)c2ccccc21`, the inhibition was 86.9% (active).
As for `CN1C(=O)c2cc(NC(=O)C3CCOCC3)ccc2OC[C@@H]2O[C@@H](CC(=O)NCC3CC3)CC[C@@H]21`, the figure is 4.15% (inactive).
